In PubChem BioAssay (NCATS):
Inconclusive results are not listed. Values without a mark were called inactive. The source made the active and inactive calls. Calls follow the shape of the dose curve; as a rule, active = well fitted inhibition curve with a large enough effect; inconclusive = small, poorly fitted or top-dose-only effect; inactive = no such curve, though single readings can be large or run the other way.

The molecules below were run on Zika virus NS2B-NS3 protease (unlinked complex) (assay: Primary screen GU Rhodamine qHTS for Zika virus inhibitors: Unlinked NS2B-NS3 protease assay (AID 1347159; also: nearly all actives have a fitted effect of over 60% in size)). Details: Recombinant ZIKV NS2B-NS3 protease, Rhodamine110 substrate fluorescence; series mostly up to 107 µM; activity change, negative = inhibition: at the top concentration.
In short: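 Enzyme 25 nM in Tris-HCl pH 8.0 + 0.01% Tween 20; compounds up to 114 microM, 15 min RT dark; + Rhod110 substrate 1.5 microM; read t0 and 15 min; delta fluorescence → % inhibition → 4-parameter Hill fit.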
% is scaled to controls: 0 for no effect and ±100 for the full control effect; potency is read from the fitted curve at half-maximal effect.

Compound | activity change, negative = inhibition | Potency
COC(=O)c1c(C)cc(OC(=O)c2c(C)cc(OC)cc2OC)cc1O[C@@H]1O[C@H](CO)[C@@H](O)[C@H](O)[C@H]1O | 21.2% [at 57.1 µM] | 
CCNC(=O)Nc1ncc(-c2cc(-c3c(C)cc(OC)cc3C)nc(-c3cnccn3)n2)s1 | -0.672% | 
CC1(C)CCCC2(C)C1C(O)C=C(CO)C2(O)CO (centres undefined) | 13.6% | 
COc1nc2sc(C(=O)NC3CC3)c(N)c2c(C)c1Cl | 14.1% | 
C=C1CCC2C(C)(C)C(O)CCC2(C)C1CCC(C)CCOC(C)=O (centres undefined) |  | 22.4 µM (active)
CC(=O)N1CCN(Cc2ccc([C@H](C)Nc3nccc(N4C(=O)OC[C@@H]4C(C)C)n3)cc2)CC1 | 1.09% | 
C=C[C@H]1[C@H](O[C@@H]2O[C@H](CO)[C@@H](O)[C@H](O)[C@H]2O)OC=C(C(=O)OC)[C@H]1C[C@@H]1c2cc(O)c(O)cc2CCN1C(C)=O | 9.22% [at 32.5 µM] | 
COc1ccc(CC2C(=O)NC(C)C(=O)N(C)C3Cc4ccc(cc4)Oc4cc(ccc4OC4OC(CO)C(O)C(O)C4O)CC(C(=O)NC(C)C(=O)NC(C)C(=O)N2C)N(C)C3=O)cc1 (centres undefined) | -8.53% [at 32.5 µM] | 
CO[C@H]1C[C@@H]2CC[C@@H](C)[C@@](O)(O2)C(=O)C(=O)N2CCCC[C@H]2C(=O)O[C@H]([C@H](C)C[C@@H]2CC[C@H](n3cnnn3)[C@H](OC)C2)CC(=O)[C@H](C)/C=C(\C)[C@@H](O)[C@@H](OC)C(=O)[C@H](C)C[C@H](C)/C=C/C=C/C=C/1C | 0% [at 57.1 µM] | 
CO/N=C(/C(=O)N[C@@H]1C(=O)N2C(C(=O)O)=C(Cn3ccc(=N)n3CCO)CS[C@H]12)c1csc(N)n1 | 27.8% | 
CC(C)Oc1ccc(C(=O)NC(CNC(=O)CN(C)C)Cc2ccc(-c3cn4cccc(C(C)O)c4n3)cc2)cc1Cl (centres undefined) | 25% | 
Cc1cc2c(F)c(Oc3ncnn4cc(OCC(C)O)c(C)c34)ccc2[nH]1 (centres undefined) | 3.13% | 
CC(C)[C@@H]1C(=O)N(S(C)(=O)=O)[C@@H]2CCN(C(=O)/C=C/CN3CCCCC3)[C@H]21 | -12.4% | 
C[C@@H]([C@@H](O)c1ccc(O)cc1)N1CCC(O)(c2ccccc2)CC1 | 16.8% | 
CC1(C)CC2C=C(C(=O)O)C3COC(=O)C(O)(CO)C23C1 (centres undefined) | -8.71% | 
COc1ccc(F)cc1-c1cc(NC(=O)[C@@H]2CCCNC2)ncc1Cl | 126% | 
Cn1c(=O)cc(N2CCCC(N)C2)n(Cc2cc(F)ccc2C#N)c1=O (centres undefined) | 16.2% | 
C[C@@H]1O[C@@H](O[C@H]2[C@H](O)[C@@H](O[C@@H]3O[C@H](CO)[C@@H](O)[C@H](O[C@@H]4O[C@H](CO)[C@@H](O)[C@H](O)[C@H]4O)[C@H]3O)[C@H](O[C@H]3CC[C@@]4(C)C(=CC[C@@H]5C4CC[C@@]4(C)C5C[C@@H]5OC6(CC[C@@](C)(CO[C@@H]7O[C@H](CO)[C@@H](O)[C@H](O)[C@H]7O)O6)[C@@H](C)[C@@H]54)C3)O[C@@H]2CO)[C@H](O)[C@H](O)[C@H]1O (some centres undefined) | 33% [at 19.1 µM] | 
COc1ccc([C@H]2CNC(=O)C2)cc1OC1CCCC1 | 14.4% | 
C=CC1C(OC2OC(CO)C(O)C(O)C2O)OC=C(C(=O)OC)C1CC(=O)OCC1C(C)C(O)CC1C(CO)COC(=O)CC1C(C(=O)O)=COC(OC2OC(CO)C(O)C(O)C2O)/C1=C\C (centres undefined) | 15.5% [at 32.5 µM] | 

Compound | activity change, negative = inhibition | Potency
CC(C)(C)c1cc(Br)cc([C@H](CC(=O)O)NC(=O)CNC(=O)c2cc(O)cc(NC3=NCC(O)CN3)c2)c1 (some centres undefined) | -8.05% | 
COC(=O)C1=CO[C@@H](O[C@@H]2O[C@H](CO)[C@@H](O)[C@H](O)[C@H]2O)[C@@H]2C(CO)=CC[C@]12O | -14.1% [at 57.1 µM] | 
C=C1C[C@@]23CCC4[C@@](C)(CCC[C@@]4(C)C(=O)OC)C2CC[C@@H]1C3 (some centres undefined) | 1.76% | 
Nc1nc2c(ncn2[C@@H]2O[C@@H]3COP(=O)(O)O[C@H]3[C@H]2O)c(=O)[nH]1 | -11.5% | 
CC(C)(C(=O)NCC(F)(F)C(F)(F)F)C(=O)NC1C(=O)Nc2ccccc2-c2ccccc21 (centres undefined) | 23.2% | 
CCN1CCN(Cc2ccc(Nc3ncc(F)c(-c4cc(F)c5nc(C)n(C(C)C)c5c4)n3)nc2)CC1 | -8.06% | 
NC(=O)Nc1cc(-c2cccc(F)c2)sc1C(=O)NC1CCCNC1 (centres undefined) | 113% | 
COc1ccc(-c2nc(-c3ccc(-c4cccc(Cl)c4)o3)[nH]c2-c2ccc(OC)cc2)cc1 | 8.88% | 
COc1cc(C(=O)O)ccc1OC1OC(CO)C(O)C(O)C1O (centres undefined) | 4.28% | 
O=C(O)c1ccc(CN2CCC(CN[C@@H]3C[C@H]3c3ccccc3)CC2)cc1 | 0% | 
CN[C@H](CC(C)C)C(=O)N[C@H]1C(=O)N[C@@H](CC(N)=O)C(=O)N[C@H]2C(=O)N[C@H]3C(=O)N[C@H](C(=O)N[C@H](C(=O)O)c4cc(O)cc(O)c4-c4cc3ccc4O)[C@H](O[C@H]3C[C@](C)(N)[C@@H](O)[C@H](C)O3)c3ccc(c(Cl)c3)Oc3cc2cc(c3O[C@@H]2O[C@H](CO)[C@@H](O)[C@H](O)[C@H]2O[C@H]2C[C@](C)(NCc3ccc(-c4ccc(Cl)cc4)cc3)[C@@H](O)[C@H](C)O2)Oc2ccc(cc2Cl)[C@H]1O | 0% [at 32.5 µM] | 
CC1OC(OC2C(OC3C(O[C@H]4CC[C@@]5(C)C(CC[C@]6(C)C5C(=O)C=C5C7CC(C)(C)CC(O)[C@]7(C)CC[C@]56C)C4(C)C)OC(C(=O)O)C(O)C3O)OCC(O)C2O)C(O)C(O)C1O (some centres undefined) | -13.9% [at 32.5 µM] | 
CC(=O)OC[C@]12[C@H](OC(C)=O)C(=O)[C@@H]3[C@@H](OC(C)=O)[C@@]14O[C@@]3(C)COC(=O)c1cccnc1[C@@H](C)[C@H](C)C(=O)O[C@@H]([C@H](O)[C@@H]2OC(C)=O)[C@]4(C)O | 0.454% [at 32.5 µM] | 
CC(=O)N1CCc2ccc(O)c(OC3OC(COC4OCC(O)(CO)C4O)C(O)C(O)C3O)c2C1Cc1ccc(O)cc1 (centres undefined) | 5.15% [at 32.5 µM] | 
CC(O)/C=C/C1(O)C2(C)COC1(C)CC(O)C2 (centres undefined) | 7.65% | 
CC1COC2(OC3CC4C5CC(O[C@@H]6O[C@H](C)[C@@H](O[C@@H]7O[C@@H](C)[C@H](O)[C@@H](O)[C@H]7O)[C@H](O)[C@H]6O)C6CC(O)CCC6(C)C5CCC4(C)C3C2C)C(O)C1 (some centres undefined) | 6.91% [at 32.5 µM] | 
CC(O)CO[C@@H]1O[C@H](CO)[C@@H](O)[C@H](O)[C@H]1O (some centres undefined) | 12.1% | 
CC1=CCC(C(C)(C)O[C@@H]2O[C@H](CO[C@@H]3O[C@@H](C)[C@H](O)[C@@H](O)[C@H]3O)[C@@H](O)[C@H](O)[C@H]2O)CC1 (some centres undefined) | 8.64% [at 57.1 µM] | 
C[C@@H]1CC[C@]2(C(=O)O[C@@H]3O[C@H](CO)[C@@H](O)[C@H](O)[C@H]3O)CC[C@]3(C)C(=CCC4[C@@]5(C)C[C@@H](O)[C@H](O)[C@](C)(C(=O)O)C5CC[C@]43C)[C@@H]2[C@]1(C)O (some centres undefined) | 10.1% [at 32.5 µM] | 
